Experimental findings from PubChem BioAssay (NCI) are described below.

The panel holds about 83,000 compounds, 20% with a hit somewhere; the sample as a whole holds those more often.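 Percent growth is the endpoint: 0 to 100 indicates growth inhibition (40 means 60% inhibition), 0 means no net growth, and negative values indicate cell death.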 Values without a mark were called inactive. Activity calls are given as the source filed them. How the source made its calls: active means growth percent below 10; inactive means the rest.

Among the test systems are DU-145 prostate; K-562 leukemia; MALME-3M melanoma; MDA-MB-231 breast; RXF 393 renal; SF-268 CNS; SF-295 CNS; SF-539 CNS; UACC-257 melanoma; M14 melanoma.
Holding throughout (assay): NCI-60 one-dose screen, 48 h (100 = growth as untreated, 0 = no growth, -100 = all killed)
Holding throughout (conditions): 10 µM unless noted

For the compound `COc1cc(/C=C/[N+](=O)[O-])c([N+](=O)[O-])cc1OC`, the growth is 38.6% in the assay with DU-145 prostate; 10.9% in the assay with K-562 leukemia; 11.7% in the assay on MALME-3M melanoma; -12.1% (active) in the assay with MDA-MB-231 breast; -92.9% (active) in the assay with RXF 393 renal; 48.3% with SF-268 CNS. Besides, the growth in the assay on SF-295 CNS is 107%; with SF-539 CNS, -32.4% (active); in the assay on UACC-257 melanoma, 65.7%; in the assay on M14 melanoma, 7.35% (active).
`COC(C(=O)[C@@H](O)[C@@H](C)O)[C@@H]1Cc2cc3cc(O[C@H]4C[C@@H](O[C@H]5C[C@@H](O)[C@H](O)C(C)O5)[C@H](O)C(C)O4)c(C)c(O)c3c(O)c2C(=O)[C@H]1O[C@H]1C[C@@H](O[C@H]2C[C@@H](O[C@H]3C[C@@H](O)[C@@H](O)C(C)O3)[C@@H](O)C(C)O2)[C@H](O)C(C)O1` (stereo not given in full): the growth in the assay with DU-145 prostate was 17.5%; in the assay on K-562 leukemia it was 9.59% (active); in the assay with MALME-3M melanoma, -38.7% (active); with MDA-MB-231 breast it was 3.75% (active); in the assay on RXF 393 renal it was -60.5% (active); in the assay on SF-268 CNS, 24.4%. Moreover, the growth with SF-295 CNS is 12.9%; in the assay with SF-539 CNS, 1.03% (active); with UACC-257 melanoma, -38.6% (active); in the assay on M14 melanoma, 8.68% (active).
For `C=CC[Se]C(=O)c1ccccc1OC(C)=O`, the growth is 1.76% (active) in the assay with DU-145 prostate; 46.8% in the assay on K-562 leukemia; 30.9% in the assay on MALME-3M melanoma; -25.5% (active) in the assay on MDA-MB-231 breast; -21% (active) in the assay on RXF 393 renal; 27.1% with SF-268 CNS. Further, the growth was -29.4% (active) in the assay with SF-295 CNS, -82.4% (active) with SF-539 CNS, 5.44% (active) in the assay on UACC-257 melanoma and -6.78% (active) with M14 melanoma.
Regarding `CC(=O)ONc1ccc([N+](=O)[O-])c(C(F)(F)F)c1`, the growth in the assay with DU-145 prostate was 108%; with K-562 leukemia it was 105%; in the assay with MALME-3M melanoma, 111%; in the assay on MDA-MB-231 breast it was 102%; in the assay on RXF 393 renal, 115%; in the assay on SF-268 CNS, 95.3%. The growth was 97.8% in the assay on SF-295 CNS, 93.5% in the assay with SF-539 CNS, 110% with UACC-257 melanoma and 98.8% in the assay with M14 melanoma.
As for `O=C(N/N=C/c1ccc(N(CCCl)CCCl)cc1)c1cccc2ccccc12`, the growth in the assay on DU-145 prostate is 85.3%; with K-562 leukemia it was 38.9%; with MALME-3M melanoma, 84.8%; with MDA-MB-231 breast, 86.9%; with RXF 393 renal, 93.3%; in the assay on SF-268 CNS, 77.4%. The growth in the assay with SF-295 CNS is 78.7%; in the assay on SF-539 CNS, 78.6%; in the assay on UACC-257 melanoma it was 79.1%; with M14 melanoma it was 51.7%.
In the case of `Brc1ccc2c(c1)c(-c1nc(-c3c[nH]c4ncccc34)cs1)cn2CCN1CCOCC1`, the growth with DU-145 prostate is 86.5%; with K-562 leukemia, 24.3%; in the assay on MALME-3M melanoma, 88.5%; with MDA-MB-231 breast it was 53.3%; with RXF 393 renal it was 74.6%; in the assay on SF-268 CNS, 65.4%. For the same compound, the growth with SF-295 CNS was 74.4%; in the assay on SF-539 CNS, 61%; with UACC-257 melanoma, 99.7%; in the assay with M14 melanoma, 63.8%.
In the case of `c1cnc2[nH]cc(-c3csc(-c4cn(CCCCN5CCOCC5)c5ccccc45)n3)c2c1`, the growth in the assay on DU-145 prostate was 70%; with K-562 leukemia, -38.7% (active); in the assay on MALME-3M melanoma, -25% (active); in the assay with MDA-MB-231 breast, 32.8%; in the assay on RXF 393 renal, 53.7%; in the assay with SF-268 CNS, 49.7%. In addition, the growth in the assay with SF-295 CNS was 53.9%; in the assay on SF-539 CNS it was 80.8%; with UACC-257 melanoma, 67.8%; with M14 melanoma it was -49.9% (active).
Take `O=C1OCCC1Br` (stereo not given): the growth is 106% with DU-145 prostate; 80.9% in the assay with K-562 leukemia; 97.8% in the assay with MALME-3M melanoma; 103% in the assay on MDA-MB-231 breast; 114% with RXF 393 renal; 108% in the assay on SF-268 CNS. Also, the growth is 105% with SF-295 CNS, 95.6% with SF-539 CNS, 83% in the assay on UACC-257 melanoma and 109% in the assay with M14 melanoma.
As for `C[C@@H]1O[C@@H](O[C@H]2C[C@@H](O)[C@]3(CO)C4C(CC[C@]3(O)C2)[C@@]2(O)CC[C@H](C3=CC(=O)OC3)[C@@]2(C)C[C@H]4O)[C@H](O)[C@H](O)[C@H]1O` (stereo not given in full), the growth is -94.4% (active) with DU-145 prostate; -22.4% (active) in the assay with K-562 leukemia; -31% (active) with MALME-3M melanoma; -22.5% (active) in the assay with MDA-MB-231 breast; -26.6% (active) in the assay with RXF 393 renal; -91.7% (active) in the assay with SF-268 CNS. The growth in the assay with SF-295 CNS is -51.5% (active); in the assay on SF-539 CNS, -80.1% (active); in the assay with UACC-257 melanoma, -91.7% (active); with M14 melanoma, -86.2% (active).
Regarding `COC(=O)[C@@H](C)C[C@H](Cc1ccccc1)NC(=O)c1csc([C@@H](C[C@H](C(C)C)N(C)C(=O)[C@@H](NC(=O)[C@H]2CCCCN2C)C(C)C)OC(C)=O)n1`, the growth in the assay with DU-145 prostate is 10.3%; in the assay with K-562 leukemia, 1.46% (active); with MALME-3M melanoma, 51.5%; in the assay with MDA-MB-231 breast, 1.38% (active); in the assay on RXF 393 renal it was 75.3%; in the assay on SF-268 CNS, 17.1%. For the same compound, the growth was -2.48% (active) in the assay on SF-295 CNS, -23% (active) with SF-539 CNS, 41.7% with UACC-257 melanoma and -32.1% (active) with M14 melanoma.
Consider `O=C1C2CCC1C(N1CCCC1)CC2` (stereo not given), for which the growth was 107% in the assay on DU-145 prostate; 98.8% with K-562 leukemia; 94.7% with MALME-3M melanoma; 110% in the assay on MDA-MB-231 breast; 104% with RXF 393 renal; 102% with SF-268 CNS. The growth with SF-295 CNS was 95.5%; in the assay with SF-539 CNS, 95%; with UACC-257 melanoma, 93%; in the assay on M14 melanoma, 101%.
With `CCOC(=O)CCN(C)C1=Nc2ccc(Cl)cc2C(c2ccccc2)=[N+]([O-])C1`, the growth with DU-145 prostate is 106%; in the assay on K-562 leukemia, 96.8%; in the assay on MALME-3M melanoma, 101%; with MDA-MB-231 breast, 97.9%; in the assay with RXF 393 renal it was 105%; in the assay on SF-268 CNS it was 99.6%. The growth was 102% with SF-295 CNS, 107% in the assay with SF-539 CNS, 105% with UACC-257 melanoma and 113% in the assay on M14 melanoma.
For the compound `O=C(CC1(O)C(=O)Nc2ccccc21)c1ccc(C(=O)NCC2CCC3(CC2)OOC2(CCCCC2)OO3)cc1` (stereo not given), the growth in the assay on DU-145 prostate was 76.3%; in the assay on K-562 leukemia, 39.6%; with MALME-3M melanoma it was 56.1%; with MDA-MB-231 breast, 67%; with RXF 393 renal it was 98.1%; with SF-268 CNS, 82%. The growth is 76.2% in the assay with SF-295 CNS, 81% with SF-539 CNS, 67.1% in the assay on UACC-257 melanoma and 85.7% in the assay with M14 melanoma.
